The values below come from PubChem BioAssay (Tox21).

A short description of assay [1]: qHTS assay to identify aromatase inhibitors - cell viability counter screen (AID 743084).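 Further: cells stimulated with testosterone during compound exposure; nearly all actives have a fitted effect of over 55% in size.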 Further: potency means the concentration at half of the fitted maximal effect.
Assay [2] concerns the target Aryl hydrocarbon receptor (Homo sapiens) (UniProt P35869). Kind of assay: qHTS assay to identify small molecule that activate the aryl hydrocarbon receptor (AhR) signaling pathway (AID 743085). Further: nearly all actives have a fitted effect of over 15% in size. Further: potency means the concentration at half of the fitted maximal effect.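 On activation: HG2L7.5c1 human HepG2 liver cells with stably integrated DRE-driven firefly reporter; series mostly up to about 70 µM.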 Put shortly:
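Stably transfected human liver carcinoma cells (HG2L7.5c1; 20 DRE-firefly luciferase) were incubated 5 h, dosed, and kept 24 h at 37C. Agonism was scored from increased luciferase luminescence.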

The nature of assay [3]: qHTS assay to identify small molecule that activate the aryl hydrocarbon receptor (AhR) signaling pathway - cell viability counter screen (AID 743086). Further: nearly all actives have a fitted effect of over 45% in size. Further: potency means the concentration at half of the fitted maximal effect. Put shortly: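 HepG2-AhR-luc (HG2L7.5c1) cells, 4000/well, were preincubated 5 h at 37C, exposed to compound in qHTS format for 24 hr at 37C, then given CellTiter-Fluor for 30 min; viability was read as fluorescence in the reporter wells.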
A general note: Quantitative high-throughput screening tests each substance at several concentrations.

Assay [4] concerns the target Peroxisome proliferator-activated receptor gamma (Homo sapiens) (UniProt P37231). Nature of the assay: qHTS assay to identify small molecule agonists of the peroxisome proliferator-activated receptor gamma (PPARg) signaling pathway (AID 743094; active means well fitted activation curve with a large enough effect in the signal ratio in the repeat runs, not every such curve was filed as active; the % refers to the signal ratio). In a few lines: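 Agonist activity was taken from a beta-lactamase reporter (FRET substrate, 1 h at room temperature) in HEK293H cells carrying a PPARg UAS-bla construct. Compounds in DMSO were incubated 17 h at 37C after a 5 h cell pre-incubation.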

Assay [5] can be described thus: qHTS assay to identify small molecule phospholipidosis (PLD) inducers (AID 1259344; active means well fitted curve in the direction sought with a large enough effect; an effect the other way counts as inactive or inconclusive). Put shortly:
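After 4 h attachment on collagen I, HepG2 cells were dosed with compound alongside LipidTOX Red, kept 24 h at 37 C, fixed, and imaged for lamellar phospholipid pits.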

The target of assay [6] is Nuclear receptor subfamily 1 group I member 2 (Rattus norvegicus) (UniProt Q9R1A7). Nature of the assay: Rat pregnane X receptor (rPXR) activation by small molecules, qHTS assay (AID 1346983). Further: nearly all actives have a fitted effect of over 20% in size. Further: potency means the concentration at half of the fitted maximal effect. The conditions noted are these: rPXR luciferase reporter cells, One-Glo luminescence, 24 h; max activation: hits give high values. In a few lines:
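Cell-based rPXR luciferase reporter assay, 2,000 cells per well, rested 5hr at 37 C before compound addition in DMSO, then 24 hr at 37 C. One-Glo reagent was added and luminescence read after 30 min at room temperature.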

The target of assay [7] is Nuclear receptor subfamily 1 group I member 2 (Homo sapiens) (UniProt O75469). Kind of assay: CYP3A4 induction through human pregnane X receptor (PXR) by small molecules, qHTS assay (AID 1346984). Further: nearly all actives have a fitted effect of over 40% in size. Further: potency means the concentration at half of the fitted maximal effect. In a few lines: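 Read-out is luminescence after One-Glo addition, following a 3 hr, 37C incubation with Luciferin-IPA CYP3A4 substrate (3uM final). Before that, compounds were on DPX-2 cells (HepG2 co-transfected with PXR element plus CYP3A4-promoter luciferase) for 24 hr at 37C.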

For assay [8] the target is unchanged. Nature of the assay: Human pregnane X receptor (PXR) activation by small molecules, qHTS assay (AID 1346985). Further: nearly all actives have a fitted effect of over 40% in size. Further: potency means the concentration at half of the fitted maximal effect. In a few lines:
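DPX-2 cells (HepG2 co-transfected with a PXR response element and a CYP3A4-promoter luciferase construct) were seeded at 2,000 per well, rested 5 hr at 37C, then exposed to DMSO-dissolved compounds for 24 hr. Activation was read as luciferase luminescence.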

Values joined by “and” are separate entries in the source; they are usually repeats but may differ in a detail not shown here. Equal entries are not always repeated. Results filed as inconclusive are left out. Values without a mark were called inactive. Active and inactive are the calls of the source. Unless noted, the call rests on the fitted dose curve; in most records, active means well fitted curve in the direction sought with a large enough effect in the repeat runs; inconclusive means weak or mixed curves; inactive means no such curve, though single readings can be large; an effect the other way counts as inactive or inconclusive.
On the % scale 0 is the no-effect control and ±100 the full control effect.

Sequence of Peroxisome proliferator-activated receptor gamma (Homo sapiens) (P37231 whole entry, looked up): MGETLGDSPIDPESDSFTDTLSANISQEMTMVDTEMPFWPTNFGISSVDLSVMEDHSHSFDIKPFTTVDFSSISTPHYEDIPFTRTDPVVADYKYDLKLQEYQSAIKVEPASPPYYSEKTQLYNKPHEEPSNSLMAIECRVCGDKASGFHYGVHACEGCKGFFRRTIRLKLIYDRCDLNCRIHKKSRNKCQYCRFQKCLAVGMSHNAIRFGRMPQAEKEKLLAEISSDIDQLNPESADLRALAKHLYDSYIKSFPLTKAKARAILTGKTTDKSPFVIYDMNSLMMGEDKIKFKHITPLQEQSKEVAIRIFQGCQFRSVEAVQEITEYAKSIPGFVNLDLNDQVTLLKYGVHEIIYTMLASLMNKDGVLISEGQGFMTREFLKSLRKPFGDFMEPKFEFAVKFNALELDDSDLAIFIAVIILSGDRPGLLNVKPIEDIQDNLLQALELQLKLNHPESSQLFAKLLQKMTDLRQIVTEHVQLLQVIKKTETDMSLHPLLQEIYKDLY
Sequence of Nuclear receptor subfamily 1 group I member 2 (Rattus norvegicus) (Q9R1A7 whole entry, looked up): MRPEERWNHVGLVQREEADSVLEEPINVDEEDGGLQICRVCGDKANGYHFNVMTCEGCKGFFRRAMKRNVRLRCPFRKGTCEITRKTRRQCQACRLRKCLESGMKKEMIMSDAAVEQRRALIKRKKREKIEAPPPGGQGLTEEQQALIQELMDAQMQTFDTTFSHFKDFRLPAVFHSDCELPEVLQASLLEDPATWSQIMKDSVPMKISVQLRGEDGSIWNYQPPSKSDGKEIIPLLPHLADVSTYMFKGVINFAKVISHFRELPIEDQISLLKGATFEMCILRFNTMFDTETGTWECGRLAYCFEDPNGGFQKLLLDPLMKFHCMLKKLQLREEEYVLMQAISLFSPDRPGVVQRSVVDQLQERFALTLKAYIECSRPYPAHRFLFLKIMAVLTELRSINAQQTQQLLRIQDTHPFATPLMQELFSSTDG
Sequence of Aryl hydrocarbon receptor (Homo sapiens) (P35869 whole entry, looked up): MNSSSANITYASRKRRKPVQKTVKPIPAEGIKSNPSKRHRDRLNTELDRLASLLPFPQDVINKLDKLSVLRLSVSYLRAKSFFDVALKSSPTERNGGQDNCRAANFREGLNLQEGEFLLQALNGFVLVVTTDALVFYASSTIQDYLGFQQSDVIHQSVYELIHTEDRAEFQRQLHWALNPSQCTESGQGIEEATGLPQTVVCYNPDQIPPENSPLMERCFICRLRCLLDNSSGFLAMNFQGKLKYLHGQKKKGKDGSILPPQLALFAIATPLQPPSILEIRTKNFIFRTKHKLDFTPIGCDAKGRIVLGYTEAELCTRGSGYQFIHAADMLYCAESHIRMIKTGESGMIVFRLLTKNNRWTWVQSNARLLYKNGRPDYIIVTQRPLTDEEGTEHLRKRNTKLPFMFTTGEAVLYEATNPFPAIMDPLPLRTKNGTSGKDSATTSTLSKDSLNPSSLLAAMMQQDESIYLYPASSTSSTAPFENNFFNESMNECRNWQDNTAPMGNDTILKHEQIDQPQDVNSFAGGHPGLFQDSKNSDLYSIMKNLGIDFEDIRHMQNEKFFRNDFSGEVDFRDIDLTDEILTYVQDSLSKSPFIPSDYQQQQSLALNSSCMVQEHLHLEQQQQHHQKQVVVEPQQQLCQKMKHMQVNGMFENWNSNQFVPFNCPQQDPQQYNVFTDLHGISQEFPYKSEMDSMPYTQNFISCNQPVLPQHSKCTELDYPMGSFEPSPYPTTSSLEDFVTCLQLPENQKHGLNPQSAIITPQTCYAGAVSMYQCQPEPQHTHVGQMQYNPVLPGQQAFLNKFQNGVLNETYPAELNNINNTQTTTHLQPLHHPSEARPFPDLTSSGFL

Take `COc1ccc(C[C@@H](C)NC[C@H](O)c2ccc(O)c(NC=O)c2)cc1`: the Potency result in assay [1], in assay [2], in assay [3], in assay [4], in assay [5] and in assay [7] was “inactive” in each case. Besides, the max activation in assay [6] is -1.9%.
On to `CC(=O)N[C@@H](C=O)[C@@H](O)[C@H](O)[C@H](O)CO`, for which the Potency result in assay [1], in assay [2], in assay [3], in assay [4], in assay [5] and in assay [7] was “inactive” throughout. For the same molecule, the max activation in assay [6] is -0.914%.
In the case of `CCOc1cc(-c2nccc3cc(OC)c(OC)cc23)cc(OCC)c1OCC`, the Potency in assay [1] is 29.8 µM (active); in assay [2] it was 2.11 µM (active); in assay [3] it was 21.1 µM (active). For the same molecule, the Potency result in assay [4], in assay [5] and in assay [7] was “inactive” in each case. Also, in assay [6], the max activation was 5.49%.
For the molecule `CCOC(=O)c1c[nH]c2cc(OCC(C)C)c(OCC(C)C)cc2c1=O`, the Potency entry in assay [1], in assay [3], in assay [4], in assay [5] and in assay [7] was “inactive” throughout. The max activation in assay [6] was -0.745%.
Turning to `C=C1CC[C@H](O)CC1=C/C=C1\CCC[C@]2(C)[C@@H]([C@H](C)CC[C@@H](O)C(C)(C)O)CC[C@@H]12`, the Potency entry in assay [1], in assay [3], in assay [5] and in assay [7] was “inactive” in each case. Besides, the max activation in assay [6] was 5.8%.
Turning to `CNC(=O)c1c(I)c(C(=O)NCC(=O)Nc2c(I)c(C(=O)O)c(I)c(C(=O)NCCO)c2I)c(I)c(N(C)C(C)=O)c1I`, the Potency result in assay [3], in assay [5] and in assay [7] was “inactive” each time. Further, in assay [6], the max activation is -3.62%.
For `CN(C)C(=O)CCSC(SCCC(=O)O)c1cccc(/C=C/c2ccc3ccc(Cl)cc3n2)c1` (centres undefined), the Potency in assay [2] is 1.88 µM (active); in assay [6], 4.47 µM (active). In addition, the Potency result in assay [5] and in assay [7] was “inactive” each time.
Regarding `C[C@H]1[C@@H](OC(=O)CCC(=O)O)O[C@@H]2OC3(C)CC[C@H]4[C@H](C)CC[C@@H]1[C@@]24OO3`, the Potency entry in assay [2], in assay [5] and in assay [7] was “inactive” in each case. Further, the max activation in assay [6] is -13.4%.
For `CCCCC(=O)O[C@H]1CC[C@H]2[C@@H]3CCc4cc(O)ccc4[C@H]3CC[C@]12C`, the Potency result in assay [1], in assay [3], in assay [4], in assay [5] and in assay [7] was “inactive” in each case. In addition, the max activation in assay [6] was -1.73%.
`CCC[C@@]1(CCc2ccccc2)CC(O)=C([C@H](CC)c2cccc(NS(=O)(=O)c3ccc(C(F)(F)F)cn3)c2)C(=O)O1`: the Potency result in assay [1] was “inactive”. For the same molecule, the PLD induction in assay [5] was -4.07% [at 7.66 µM].
With `CC(=O)O[C@H]1C[C@@]2(C)[C@@H](C[C@@H](O)[C@H]3[C@@]4(C)CC[C@@H](O)[C@@H](C)[C@@H]4CC[C@@]32C)/C1=C(\CCC=C(C)C)C(=O)O`, the Potency entry in assay [1], in assay [2], in assay [3], in assay [4], in assay [5] and in assay [8] was “inactive” throughout.
For `CCC(C)[C@H]1O[C@]2(C=C[C@@H]1C)C[C@@H]1C[C@@H](C/C=C(\C)[C@@H](O[C@H]3C[C@H](OC)[C@@H](O[C@H]4C[C@H](OC)[C@H](NC(C)=O)[C@H](C)O4)[C@H](C)O3)[C@@H](C)/C=C/C=C3\CO[C@@H]4[C@H](O)C(C)=C[C@@H](C(=O)O1)[C@]34O)O2` (some centres undefined), the Potency entry in assay [1], in assay [2] and in assay [5] was “inactive” in each case. The Potency in assay [3] was 11.9 µM (active) and 29.8 µM (active).
As for `CC(C)CN(C[C@@H](O)[C@H](Cc1ccccc1)NC(=O)O[C@H]1CO[C@H]2OCC[C@H]21)S(=O)(=O)c1ccc(N)cc1`, the Potency entry in assay [1], in assay [2], in assay [3] and in assay [5] was “inactive” each time.
Take `O.O=C([O-])CC([S-])C(=O)[O-].[Au+].[Na+].[Na+]` (centres undefined): the Potency result in assay [1], in assay [2] and in assay [5] was “inactive” each time.
Turning to `CCC(C)C(C(=O)OCC[N+](C)(CC)CC)c1ccccc1` (centres undefined), the Potency entry in assay [1], in assay [2], in assay [3] and in assay [5] was “inactive” throughout.
As to `C/C=C1\NC(=O)[C@H]2CSSCC/C=C/[C@H](CC(=O)N[C@H](C(C)C)C(=O)N2)OC(=O)C(C(C)C)NC1=O` (some centres undefined), the Potency in assay [1] was 13.3 µM (active); in assay [3] it was 15 µM (active). Besides, the Potency entry in assay [2] and in assay [5] was “inactive” in each case.
`O=C(O)COc1ccc(CCNS(=O)(=O)c2ccccc2)s1`: the Potency result in assay [1], in assay [2], in assay [3], in assay [4], in assay [5] and in assay [7] was “inactive” each time. Further, the Potency result in assay [8] is “inactive”.
Consider `Cc1cc(Nc2ccccc2C(=O)O)ccc1Cl`, for which the Potency entry in assay [1] and in assay [5] was “inactive” in each case. Further, in assay [2], the Potency is 26.6 µM (active).
`CO[C@H]1C=CO[C@@]2(C)Oc3c(C)c(O)c4c(O)c(c(/C=N/N5CCN(C6CCCC6)CC5)c(O)c4c3C2=O)NC(=O)/C(C)=C\C=C[C@H](C)[C@H](O)[C@@H](C)[C@@H](O)[C@@H](C)[C@H](OC(C)=O)[C@@H]1C`: the Potency is 23.7 µM (active) in assay [1] and 26.6 µM (active) in assay [3]. Besides, the Potency entry in assay [2] and in assay [5] was “inactive” throughout.
Take `C[N+]1(C)CCN(CC(O)(c2ccccc2)C2CCCCC2)CC1` (centres undefined): the Potency entry in assay [1], in assay [2], in assay [3] and in assay [5] was “inactive” throughout.
`CC1=C(/C=C/C(C)=C/C=C/C(C)=C/C=C/C=C(C)/C=C/C=C(C)/C=C/C2=C(C)C[C@@H](O)CC2(C)C)C(C)(C)C[C@H](O)C1`: the Potency result in assay [3], in assay [5], in assay [7] and in assay [8] was “inactive” each time.
In the case of `CN[C@H]1CCc2cc(OC)c(OC)c(OC)c2-c2ccc(OC)c(=O)cc21`, the Potency entry in assay [1], in assay [4], in assay [5] and in assay [7] was “inactive” in each case. In addition, in assay [8], the Potency is 1 µM (active).
On to `CCCC(=O)Nc1ncnc2c1ncn2[C@@H]1O[C@@H]2COP(=O)(O)O[C@H]2[C@H]1OC(=O)CCC`, for which the Potency result in assay [1], in assay [2] and in assay [5] was “inactive” throughout.
As for `CC1(C)C(\C=C/C=C\C=C/C=C2/N(CCCCS(=O)(=O)O)c3ccc4ccccc4c3C2(C)C)=[N+](CCCCS(=O)(=O)[O-])c2ccc3ccccc3c21`, the Potency entry in assay [2], in assay [4], in assay [5], in assay [7] and in assay [8] was “inactive” each time.
Regarding `COC(=O)CCC(=O)CN`, the Potency entry in assay [1], in assay [2], in assay [3] and in assay [5] was “inactive” each time.
For the molecule `COc1ccc(CCNC[C@H](O)c2ccc(O)cc2)cc1OC`, the Potency result in assay [1], in assay [3], in assay [4], in assay [5], in assay [7] and in assay [8] was “inactive” throughout.
Take `CC1(C)N=C(N)N=C(N)N1c1ccc(Cl)cc1`: the Potency result in assay [1], in assay [2] and in assay [3] was “inactive” throughout. The PLD induction in assay [5] was -3.82% [at 7.66 µM].
As for `CC(=O)O[C@H]1C(=O)[C@@]2(C)[C@H]([C@H](OC(=O)c3ccccc3)[C@]3(O)C[C@H](OC(=O)[C@H](O)[C@@H](NC(=O)c4ccccc4)c4ccccc4)C(C)=C1C3(C)C)[C@]1(OC(C)=O)CO[C@@H]1C[C@@H]2O`, the Potency was 6.68 µM (active) in assay [1], 6.31 µM (active) in assay [7] and 15.8 µM (active) in assay [8]. Besides, the Potency entry in assay [2], in assay [4] and in assay [5] was “inactive” each time.
`CCCC(=O)N1CCCN(c2nc(N)c3cc(OC)c(OC)cc3n2)CC1`: the Potency entry in assay [1], in assay [3] and in assay [5] was “inactive” each time. Further, the Potency in assay [2] was 5.31 µM (active).
Take `CCC(=O)NS(=O)(=O)c1ccc(-c2c(-c3ccccc3)noc2C)cc1`: the Potency result in assay [1], in assay [2] and in assay [5] was “inactive” each time.
